Laboratory results as given in PubChem BioAssay AID743365 (National Center for Advancing Translational Sciences (NCATS), 2014).

Test: qHTS profiling of inhibitors of Plasmodium falciparum (DD2) proliferation (acoustic dispense)
Settings: P. falciparum Dd2 in erythrocytes, SYBR Green DNA, 72 h; at 49.8 µM (top of the series) unless noted
Description: Plasmodium falciparum is a virulent malarial parasite that kills 1-2 million people worldwide each year. Transmitted by mosquitoes, the sporozoite form of the parasite enters the blood stream to infect hepatocytes, where they become merozoites that infect red blood cells (erythrocytes). Within erythrocytes, merozoites begin a […] cycle of growth and division, after which the parasite is released to infect new red blood cells. Gametocytes, which form within erythrocytes as well, circulate in the bloodstream and are ingested by the mosquito, thereby completing the life cycle. To profile malarial isolates for differential chemical responses and to identify inhibitors of malarial growth, an assay that measures P. falciparum growth and replication within erythrocytes was employed. This assay uses a DNA binding fluorescent dye (SYBR Green) to detect parasite DNA following cell lysis. Because mature erythrocytes lack DNA, only Plasmodium-derived DNA is detected.
The SYBR Green viability assay was adapted from a method described previously (Plouffe et al., 2008). For screening 3 ul culture medium was dispensed into 1536 well black clear bottom plates (Aurora Biotechnologies) using a Multidrop Combi (Thermo Fisher Scientific Inc.), 23 nL of compounds in DMSO were added by an acoustic dispenser (EDC Biosystems), and 5 ul of erythrocytes infected with P. falciparum (0.3% parasitemia, 2.5% hematocrit final concentration) were added. The plates were incubated at 37 C in a humidified incubator in 5% CO2 for 72 h, and 2 ul lysis buffer (20 mM Tris HCl, 10 mM EDTA, 0.16% saponin, 1.6% triton X, 10X SYBR Green I supplied as 10,000X […] by Invitrogen) was added to each well. The plates were mixed for 25 sec with gentle shaking and incubated overnight at room temperature in the dark. The following morning, fluorescence intensity at 485(14) nm excitation and 535(25) nm emission wavelengths was measured on an EnVision (Perkin Elmer) plate reader. Plate reads were normalized relative to the control inhibitor (0.29 uM artemisinin) and vehicle (DMSO) wells present on each plate and then corrected by an algorithm using vehicle-only control plates at the beginning and end of the compound plate stack.
In the case of `CC(=Cc1csc(C)n1)[C@@H]1C[C@H]2O[C@@H]2CCC[C@H](C)[C@@H](O)[C@@H](C)C(=O)C(C)(C)[C@@H](O)CC(=O)O1`, the parasite growth, lower = inhibition is reported as 3%.
With `CO[C@H]1CCC(O[C@H]2C[C@H]([C@]3(C)CC[C@]4(C[C@H](O)[C@@H](C)[C@@H]([C@@H](C)C=C(C)C(=O)[C@H](C)C[C@H](C)C(=O)O)O4)O3)O[C@]3(O[C@@H]([C@H]4O[C@@](O)(CO)[C@H](C)C[C@H]4C)C[C@H]3C)[C@H]2C)O[C@H]1C` (some centres not stated) the parasite growth, lower = inhibition was 104%.
For `COC1=CC(C)=C[C@@H](C)[C@@H](O)[C@@H](C)CC(C)=CC=C[C@H](OC)[C@H]([C@@H](C)[C@@H](O)[C@H](C)[C@@]2(O)C[C@@H](O)[C@H](C)[C@@H](C(C)C)O2)OC1=O`, the parasite growth, lower = inhibition was 0.538%.
For `OB1OCc2cc(F)ccc21`, the parasite growth, lower = inhibition was 88.5%.
`CC1=C(O)C(=O)C=C2C1=CC=C1[C@@]2(C)CC[C@@]2(C)[C@@H]3C[C@](C)(C(=O)O)CC[C@]3(C)CC[C@]12C` showed a parasite growth, lower = inhibition of 3.33%.
`CN1C(=O)C[C@H](C(=O)N[C@@H](Cc2cnc[nH]2)C(=O)N2CCC[C@@H]2C(N)=O)NC1=O` gave a parasite growth, lower = inhibition of 82%.
In the case of `COC(=O)[C@@]1(OC)C[C@@H]2O[C@@]1(C)n1c3ccccc3c3c4c(c5c6ccccc6n2c5c31)C(=O)N(C)C4`, the parasite growth, lower = inhibition is reported as 13.1% [at 16.5 µM].
Compound `CC(=O)Nc1nnc(S(N)(=O)=O)s1` has a parasite growth, lower = inhibition of 91%.
Compound `O=c1[nH]c2ccc(Cl)cc2c(N[C@@H]2CN3CCC2CC3)c1-c1nc2ccccc2[nH]1` has a parasite growth, lower = inhibition of 0.0567%.
For `C[C@@H]1C[C@@H]([C@H](O)CC2CC(=O)NC(=O)C2)C(=O)[C@@H](C)C1`, the parasite growth, lower = inhibition was 0.0707%.
For `CC=C(C)C(=O)N[C@@H](c1ccccc1)[C@@H](O)C(=O)O[C@H]1C[C@@]2(O)[C@@H](OC(=O)c3ccccc3)[C@@H]3[C@]4(OC(C)=O)CO[C@@H]4C[C@H](O)[C@@]3(C)C(=O)[C@H](OC(C)=O)C(=C1C)C2(C)C`, the parasite growth, lower = inhibition was 4.37%.
Work on `O=C(C[C@@H]1NCCC[C@@H]1O)Cn1cnc2ccccc2c1=O` yielded a parasite growth, lower = inhibition of -0.505%.
`C[C@]12O[C@H](C[C@@]1(O)C(=O)O)n1c3ccccc3c3c4c(c5c6ccccc6n2c5c31)CNC4=O` showed a parasite growth, lower = inhibition of 5.95% [at 4.15 µM].
Work on `CC(=O)N(O)CCCP(=O)(O)O` yielded a parasite growth, lower = inhibition of 4.17%.
For `C[C@H]1CCCC=CC2C[C@H](O)C[C@@H]2[C@H](O)C=CC(=O)O1` (some centres not stated), the parasite growth, lower = inhibition was -0.172%.
In the case of `CC=C1C2C=C(C)CC1(N)c1ccc(=O)[nH]c1C2` (configuration not stated), the parasite growth, lower = inhibition is reported as 97.1%.
For `CC(C)(N)CNC(=O)CC1CCC2(CC1)OOC1(O2)C2CC3CC(C2)CC1C3` (configuration not stated), the parasite growth, lower = inhibition was -0.141%.
